Measurements as given in PubChem BioAssay (Tox21).
Inconclusive results are not listed. Active and inactive are the calls of the source. The call rests on the fitted dose curve.

Experiments:
[1] = target: Acetylcholinesterase (Homo sapiens) (UniProt P22303); assay: Acetylcholinesterase (AChE) small molecule antagonists: colormetric cell-based qHTS assay (AID 1347395); further: nearly all actives have a fitted effect of over 30% in size
Outline: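 Colorimetric readout: DTNB quantifies thiocholine from acetylthiocholine hydrolysed by endogenous AChE of SH-SY5Y cells (2,000/well, plated overnight). Compound pretreatment 30 min, substrate incubation 90 min, both 37 C.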

[2] = target: Acetylcholinesterase (Homo sapiens) (UniProt P22303); assay: Acetylcholinesterase (AChE) small molecule antagonists: enzyme-based qHTS assay (AID 1347397); conditions: Potency: AChE enzyme activity inhibition; outcome: AChE enzyme activity inhibition; further: nearly all actives have a fitted effect of over 55% in size; further: potency means the concentration at half of the fitted maximal effect
Outline: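 First, recombinant human AChE (50 mU/mL as dispensed) received test compound or DMSO. Second, plates stood 30 min at room temperature. Third, DTNB and acetylthiocholine were added, followed by 10 min at room temperature and colorimetric detection.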

[3] = target: Acetylcholinesterase (Homo sapiens) (UniProt P22303); assay: Acetylcholinesterase (AChE) small molecule antagonists: fluorescence cell-based qHTS assay (AID 1347398); conditions: Potency: AChE activity; outcome: AChE activity; further: nearly all actives have a fitted effect of over 50% in size
Outline: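 Homogeneous quantitative HTS format. SH-SY5Y cells seeded at 2,000 per well settle overnight at 37 C. Compound pretreatment runs 30 min (37 C, 5% CO2); substrate/probe mix then reacts 40 min at RT before reading 490/520 nm.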

[4] = target: Acetylcholinesterase (Homo sapiens) (UniProt P22303); assay: Acetylcholinesterase (AChE) small molecule antagonists: enzyme-based qHTS assay with human liver microsomes (AID 1347399); conditions: Potency: qHTS inhibition; outcome: qHTS inhibition; further: nearly all actives have a fitted effect of over 60% in size
Outline: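 Recombinant human AChE (50 mU/mL in the enzyme mix) and human liver microsomes (0.25 mg/mL final) were preincubated with compound and NADPH (0.25 mg/mL final) for 30 min at 37 C. Acetylthiocholine/DTNB was then added; thiocholine was read colorimetrically after 10 min at room temperature.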
On the % scale 0 is the no-effect control and ±100 the full control effect.

Sequence of Acetylcholinesterase (Homo sapiens) (P22303 whole entry, looked up): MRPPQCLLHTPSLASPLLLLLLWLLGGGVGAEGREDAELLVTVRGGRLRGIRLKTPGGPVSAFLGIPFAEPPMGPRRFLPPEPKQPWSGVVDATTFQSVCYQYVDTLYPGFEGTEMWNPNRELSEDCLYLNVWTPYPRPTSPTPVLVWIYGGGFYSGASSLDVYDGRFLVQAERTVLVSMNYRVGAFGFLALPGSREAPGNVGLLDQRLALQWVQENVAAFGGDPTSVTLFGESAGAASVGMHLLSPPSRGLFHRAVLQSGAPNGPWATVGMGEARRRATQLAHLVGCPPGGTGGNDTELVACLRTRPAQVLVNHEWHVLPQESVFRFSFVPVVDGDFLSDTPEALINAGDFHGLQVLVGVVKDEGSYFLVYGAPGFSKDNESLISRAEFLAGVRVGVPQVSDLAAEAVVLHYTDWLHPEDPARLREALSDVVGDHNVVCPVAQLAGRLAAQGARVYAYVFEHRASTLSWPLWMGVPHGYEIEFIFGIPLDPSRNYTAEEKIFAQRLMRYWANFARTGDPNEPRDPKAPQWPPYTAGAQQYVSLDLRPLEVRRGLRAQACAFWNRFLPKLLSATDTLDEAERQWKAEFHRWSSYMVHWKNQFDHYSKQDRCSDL

CN(C)CCCN(C)CCCN(C)C
inactive: Potency [1] | Potency [2] | Potency [3] | Potency [4]

Cc1cc(C2(c3cc(C)c(O)cc3C)OS(=O)(=O)c3ccccc32)c(C)cc1O
inactive: Potency [1] | Potency [2] | Potency [3] | Potency [4]

CC(=O)O[Si](C)(OC(C)=O)OC(C)=O
inactive: Potency [1] | Potency [2] | Potency [3] | Potency [4]

CC(C)(C(=O)c1cccnc1)c1cccnc1
inactive: Potency [1] | Potency [2] | Potency [3] | Potency [4]

CN(C)C(=O)Nc1ccc(Cl)c(Cl)c1
inactive: Potency [1] | Potency [2] | Potency [3] | Potency [4]

N#Cc1nc(Cl)c(Cl)c(Cl)c1Cl
inactive: Potency [1] | Potency [2] | Potency [3] | Potency [4]

CC(C)c1cc2c(cc1S(=O)(=O)O)[C@@]1(C)CCC[C@@](C)(C(=O)O)[C@@H]1CC2
inactive: Potency [1] | Potency [2] | Potency [3] | Potency [4]

Oc1ccc(Cc2ccccc2O)cc1
inactive: Potency [1] | Potency [2] | Potency [3] | Potency [4]

Cn1c(=O)[nH]c2ncn(C)c2c1=O
inactive: Potency [1] | Potency [2] | Potency [3] | Potency [4]

C=CCOCC(CC)(CO)COCC=C
inactive: Potency [1] | Potency [2] | Potency [3] | Potency [4]

CC1(C)NC(=O)NC1=O
inactive: Potency [1] | Potency [2] | Potency [3] | Potency [4]

CCOC(=O)[C@H](CCc1ccccc1)N[C@@H](C)C(=O)N1CCC[C@H]1C(=O)O
inactive: Potency [1] | Potency [2] | Potency [3] | Potency [4]

c1ccc2scnc2c1
inactive: Potency [1] | Potency [2] | Potency [3] | Potency [4]

Oc1c(Cl)cc(Cl)c2cccnc12
inactive: Potency [1] | Potency [2] | Potency [3] | Potency [4]

O=C(O)Cc1ccccc1Oc1ccc(Cl)cc1Cl
inactive: Potency [1] | Potency [2] | Potency [3] | Potency [4]

CC1(C)COCN1
inactive: Potency [1] | Potency [2] | Potency [3] | Potency [4]

NC(=O)Cc1cccc(C(=O)c2ccccc2)c1N
inactive: Potency [1] | Potency [2] | Potency [3] | Potency [4]

CCCC(CC)c1ccccc1 (stereo not given)
inactive: Potency [1] | Potency [2] | Potency [3] | Potency [4]

O=C1CCC/C=C\CCCCCCCCCC1
inactive: Potency [1] | Potency [2] | Potency [3] | Potency [4]

COc1ccccc1N1CCN(CC(O)COc2cccc3ccccc23)CC1 (stereo not given)
inactive: Potency [1] | Potency [2] | Potency [3] | Potency [4]

CCCCCC(N)=O
inactive: Potency [1] | Potency [2] | Potency [3] | Potency [4]

CC(=O)c1ccccc1
inactive: Potency [1] | Potency [2] | Potency [3] | Potency [4]

CS(=O)(=O)c1ccc(Cl)cc1
inactive: Potency [1] | Potency [2] | Potency [3] | Potency [4]

c1ccc(CCc2ccccc2)cc1
inactive: Potency [1] | Potency [2] | Potency [3] | Potency [4]

CCC(=O)O[C@@H]1C[C@H]2CC[C@]1(C)C2(C)C
inactive: Potency [1] | Potency [2] | Potency [3] | Potency [4]

Nc1ccncc1N
inactive: Potency [1] | Potency [2] | Potency [3] | Potency [4]

CCOC(=O)CCC(C)=O
inactive: Potency [1] | Potency [2] | Potency [3] | Potency [4]

CCCCCCCCCCCCc1ccc(O)cc1
active: Potency [2] 63.3 µM
inactive: Potency [1] | Potency [3] | Potency [4]

CC(C)(O)CCc1ccccc1
inactive: Potency [1] | Potency [2] | Potency [3] | Potency [4]

COCCOCC(OC)OC
inactive: Potency [1] | Potency [2] | Potency [3] | Potency [4]

CCOc1cc([N+](=O)[O-])c(OCC)cc1N1CCOCC1
inactive: Potency [1] | Potency [2] | Potency [3] | Potency [4]

C[C@]12CCC(=O)C=C1CC[C@@H]1[C@@H]2[C@@H](O)C[C@@]2(C)[C@H]1CC[C@]2(O)C(=O)CO
inactive: Potency [1] | Potency [2] | Potency [3] | Potency [4]

BrCc1cccc(Oc2ccccc2)c1
inactive: Potency [1] | Potency [2] | Potency [3] | Potency [4]

CCCCNC(N)=O
inactive: Potency [1] | Potency [2] | Potency [3] | Potency [4]

CCOC(=O)Oc1ccc(CCNC(=O)[C@H](CCSC)NC(C)=O)cc1OC(=O)OCC
inactive: Potency [1] | Potency [2] | Potency [3] | Potency [4]

C1COC(NC(C2CC2)C2CC2)=N1
inactive: Potency [1] | Potency [2] | Potency [3] | Potency [4]

c1ccc2ncccc2c1
inactive: Potency [1] | Potency [2] | Potency [3] | Potency [4]

CC[C@H](c1ccc(O)cc1)[C@@H](CC)c1ccc(O)cc1
inactive: Potency [1] | Potency [2] | Potency [3] | Potency [4]

COc1ccc(C(=O)c2ccc(C)cc2)c(O)c1
inactive: Potency [1] | Potency [2] | Potency [3] | Potency [4]

CCCCCCCCCCCCCCCCN
inactive: Potency [1] | Potency [2] | Potency [3] | Potency [4]

Cc1cccnc1
inactive: Potency [1] | Potency [2] | Potency [3] | Potency [4]

NCCNC(=O)c1ccc(Cl)cn1
inactive: Potency [1] | Potency [2] | Potency [3] | Potency [4]

C=C(C)c1cccc(C(C)(C)N=C=O)c1
inactive: Potency [1] | Potency [2] | Potency [3] | Potency [4]

OCc1c2ccccc2cc2ccccc12
inactive: Potency [1] | Potency [2] | Potency [3] | Potency [4]

COc1ccccc1C=O
inactive: Potency [1] | Potency [2] | Potency [3] | Potency [4]

COC(=O)C1=C(C)NC(C)=C(C(=O)OCC(C)=O)C1c1ccccc1[N+](=O)[O-] (stereo not given)
inactive: Potency [1] | Potency [2] | Potency [3] | Potency [4]

C[C@H]1C[C@@H]2[C@H]([C@@H](O)C[C@@]3(C)[C@H]2CC[C@]3(O)C(=O)CO)[C@@]2(C)C=CC(=O)C=C12
inactive: Potency [1] | Potency [2] | Potency [3] | Potency [4]

CC1=CCC(C(C)C)=CC1
inactive: Potency [1] | Potency [2] | Potency [3] | Potency [4]

CC(Cl)COP(=O)(OCC(C)Cl)OCC(C)Cl (stereo not given)
inactive: Potency [1] | Potency [2] | Potency [3] | Potency [4]

CCn1c2ccccc2c2cc(N)ccc21
inactive: Potency [1] | Potency [2] | Potency [3] | Potency [4]

Cc1ccc(C(C)(C)C)c(O)c1
inactive: Potency [1] | Potency [2] | Potency [3] | Potency [4]

CC(C)(O)CCC(C)(C)O
inactive: Potency [1] | Potency [2] | Potency [3] | Potency [4]

O=c1[nH]nnc2ccccc12
inactive: Potency [1] | Potency [2] | Potency [3] | Potency [4]

CN1C[C@@H]2C[C@H]1CN2c1cc2c(cc1F)c(=O)c(C(=O)O)cn2C1CC1
inactive: activity, negative = inhibition [1] 1.26% [at 23.6 µM] | activity change, negative = inhibition [2] -0.543% [at 23.6 µM] | activity change, negative = inhibition [3] 1.64% [at 23.8 µM] | activity change, negative = inhibition [4] 0.0665% [at 23.6 µM]

C1=Cc2ccccc2C1
inactive: Potency [1] | Potency [2] | Potency [3] | Potency [4]

COC(=O)C(C)Oc1ccc(Oc2ncc(C(F)(F)F)cc2Cl)cc1 (stereo not given)
inactive: Potency [1] | Potency [2] | Potency [3] | Potency [4]

O=c1c(O)c(-c2ccc(O)c(O)c2)oc2cc(O)cc(O)c12
inactive: Potency [1] | Potency [2] | Potency [3] | Potency [4]

CC(=O)c1ccc(OCC(=O)N2CCCCC2)cc1
inactive: Potency [1] | Potency [2] | Potency [3] | Potency [4]

CCCCOCCOCCOCCCC
inactive: Potency [1] | Potency [2] | Potency [3] | Potency [4]

CN1CCC[C@@H]1c1cccnc1
inactive: Potency [1] | Potency [2] | Potency [3] | Potency [4]
